Test results taken from PubChem BioAssay (NCI).
About 83,000 compounds went through this panel and 20% of them were active in at least one assay; those are over-represented in the sample as a whole.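 The test compound was applied at a single concentration to cells in 96-well plates for 48 hours, and percent growth was recorded.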 Unmarked numbers belong to inactive results. Calls of active or inactive are those of the source. Rule for the calls: active = growth percent below 10; inactive = the rest.

Assays:
Assay in all cases: NCI-60 one-dose screen, 48 h (100 = growth as untreated, 0 = no growth, -100 = all killed)
Details in all cases: 10 µM unless noted
[1] = system: T-47D breast
[2] = system: MDA-MB-435 melanoma
[3] = system: SW-620 colon
[4] = system: MCF7 breast
[5] = system: HCT-116 colon
[6] = system: HCC-2998 colon
[7] = system: KM12 colon
[8] = system: BT-549 breast

| SMILES | growth [1] | growth [2] | growth [3] | growth [4] | growth [5] | growth [6] | growth [7] | growth [8] [%] |
| --- | --- | --- | --- | --- | --- | --- | --- | --- |
| CSc1nc(-c2cccc(NC(=O)CCl)c2)c(C#N)c(=O)n1C | 34.5% | 54.5% | 27.3% | 20.6% | 7.55% (active) | 116% | 98.5% |  |
| CCN(CC)c1ccc2c(c1)Oc1nc(N)c(C#N)c(N)c1C2Sc1ccc(SC)cc1 (stereo unspecified) | -4.08% (active) | -25.7% (active) | -70.7% (active) | -0.904% (active) | -27.5% (active) | -72.2% (active) | -74.5% (active) |  |
| COc1cc2nc(N3CCCC3)nc(NCc3ccccc3)c2cc1OC | 7.79% (active) | 6.99% (active) | 55.9% | 29.4% |  | 55.4% | 96.3% |  |
| Cn1ncc2c(=O)nc3c(-c4ccccc4)n[nH]n3c21 | 95.6% | 101% | 107% | 92.8% | 97.6% | 99.2% | 113% |  |
| CC(C)CSc1nc(N)nc2c1ncn2C1OC(CO)C(O)C1O (stereo unspecified) | 106% | 91% | 94.4% | 99.5% |  | 102% | 96.7% |  |
| CC(C)(C)CC(C)(C)c1ccc(OCCOCC[N+](C)(C)Cc2ccccc2)cc1 | -7.78% (active) | -81.1% (active) | -39.2% (active) | -80.4% (active) | -27.9% (active) | -32.5% (active) | -91.3% (active) |  |
| Cn1ccnc1C(=O)/C=C/c1ccccc1 | 18.4% | 10.8% | 5.92% (active) | 2.27% (active) | 9.05% (active) |  | -20.6% (active) |  |
| C=CC(=O)Nc1cccc(Nc2nc(SC)nc(-c3cccc([N+](=O)[O-])c3)c2C#N)c1 | 42.7% | 53% | 31.6% | 28.5% | 19.8% | 48.2% | 90.5% |  |
| COc1cc(-c2nc(C(=O)NCC(=O)NO)nn2-c2ccc(Cl)cc2)cc(OC)c1OC | 88.2% | 100% | 97.1% | 92.2% | 101% |  | 95.9% |  |
| O=C(COc1cccc(/C=C2\COc3ccccc3C2=O)c1)Nc1nccs1 | 54.7% | 53.5% | -40.7% (active) | -12.5% (active) | -100% (active) |  | -44.6% (active) |  |
| C=CC(=O)Nc1cccc(-c2nc(SC)nc(Nc3cccc(OC)c3)c2C#N)c1 | 38.5% | 43.4% | 89.1% | 52.2% | 54.4% | 82.3% | 87.9% |  |
| NC(=NCCCOc1ccc(Cl)cc1)Nc1ccc(C(F)(F)F)cc1 | 2.82% (active) | 8.95% (active) | 14.5% | 9.17% (active) | 8.24% (active) |  | 25.2% |  |
| FC(F)(F)c1ccc(-c2cn3nc(-c4c[nH]c5ccc(Br)cc45)sc3n2)cc1 | 67.6% | 100% | 97.3% | 74.9% | 93.1% | 95.6% | 87.3% |  |
| O=C(Nc1cccc2[nH]c(C(F)(F)F)nc12)c1ccc(-n2cnnn2)cc1 |  | 105% | 104% | 96.2% | 96% | 116% | 72.7% | 63 |
| CC(C)(CCCN=C(N)Nc1ccc(Cl)cc1)c1ccc(F)cc1 | 53.9% | 63% | 43.4% | 52.9% | 28.6% |  | 57.5% |  |
| Cc1ccc(NS(=O)(=O)c2ccc(-c3cnc(C4CC4)o3)cc2)cc1C | 26.4% | 4.45% (active) | 19.7% | 12.1% | 19.4% |  | 42.8% |  |
| C#CCOc1ccc2ncnc(N3CCN(C(=O)CCl)CC3)c2c1 | -48.7% [8.25 µM] (active) | 86.6% [8.25 µM] | 47.1% [8.25 µM] | 65.1% [8.25 µM] | 27.7% [8.25 µM] | 112% [8.25 µM] | 108% [8.25 µM] |  |
| O=C1NC(=S)N[C@H]1CC(=O)n1cnc2ccccc21 | 99.6% | 105% | 97.2% | 68.7% | 104% | 103% | 100% |  |
| O=C1/C(=C/c2ccc3c(c2)OCO3)SC(=S)N1CCc1ccc(O)cc1 | 59.2% | 94% | 111% | 112% |  | 103% | 86.3% |  |
| CC(C)CC1C(=O)N2CCC[C@H]2C2(O)O[C@](NC(=O)C3C=C4c5cccc6[nH]c(Br)c(c56)C[C@H]4N(C)C3)(C(C)C)C(=O)N12 (stereo partly specified) | 47.2% | 62.8% | 52.3% | 39.7% | 36.1% | 89.1% | 40.3% |  |
| CSc1ccc(SC2c3ccc(C)cc3Oc3nc(N)c(C#N)c(N)c32)cc1 (stereo unspecified) | -45.1% (active) |  | -68.1% (active) | -52.2% (active) | -83.3% (active) | -88.2% (active) | -42.3% (active) |  |
| Cc1ccc2c(C(C[N+](=O)[O-])c3ccccc3F)c(-c3ccccc3)[nH]c2c1 (stereo unspecified) | 29.3% |  | 19.7% | 24.4% |  | 73.9% | 23.3% |  |
| O=C(Oc1cccnc1)c1ccsc1Nc1ccnc(C(F)(F)F)c1 | 72.7% | 82.6% | 21% | 58.2% | 9.98% (active) | 114% | 41% |  |
| COc1ccc(C(=O)c2sc3nc4c(c(-c5cccnc5)c3c2N)CCCC4)cc1OC |  | 91.7% | 107% | 90.2% | 88.2% | 110% | 76.3% | 74.6 |
| COc1ccc(C(=O)c2sc3nc(C)cc(C)c3c2N)cc1OC |  | 91.8% | 99.5% | 84% | 87% | 99.1% | 94.3% | 93.2 |
| CCOC(=O)c1sc2nc(-c3cccc(O)c3)nc(N3CCOCC3)c2c1C | 5.33% (active) | 63.5% | 73.2% | 55.5% | 68.1% | 78.2% | 63.3% |  |
| CC(=O)O[C@H]1CC[C@]2(C)[C@H]3CC=C4[C@@H]5CC(C)(C)CC[C@]5(C(=O)NCCNCCNCCN)CC[C@@]4(C)[C@]3(C)CC[C@H]2C1(C)C | -15.1% (active) |  | -83.1% (active) | -85.9% (active) | -80.8% (active) | 1.19% (active) | 85.3% |  |
| Fc1ccc(CNc2cccc3[nH]c(C(F)(F)F)nc23)cc1 |  | 95.7% | 94.6% | 92.4% | 95.8% |  | 90.6% | 99 |
| CC(=O)O[C@H]1[C@@H]2OC(=O)C(CSc3ccccc3)[C@@H]2C[C@H]2O[C@]2(C)CC/C=C(\C)CCC[C@@H]1C (stereo partly specified) | 38.3% | 25.8% | -20.7% (active) | 10.6% | -36.7% (active) | 80.7% | 51.5% |  |
| COc1cc(/C=C/C(=O)c2ccc(O)c(CN3CCN(c4cc5c(cc4F)c(=O)c(C(=O)O)cn5C4CC4)CC3)c2)cc(OC)c1OC | 50.4% | 28.6% | 34.8% | 18.6% | 7.72% (active) | 67.2% | 72% |  |
